We go through 17 compounds from ChEMBL document CHEMBL3988442, “University of Dundee, Small-Polar-MMV Screening Library” (2021).

Assay [1] addresses T1, Aspartate--tRNA(Asp/Asn) ligase (Mycobacterium tuberculosis (strain ATCC 25618 / H37Rv)) (UniProt P9WFW3).
T1 sequence (whole entry): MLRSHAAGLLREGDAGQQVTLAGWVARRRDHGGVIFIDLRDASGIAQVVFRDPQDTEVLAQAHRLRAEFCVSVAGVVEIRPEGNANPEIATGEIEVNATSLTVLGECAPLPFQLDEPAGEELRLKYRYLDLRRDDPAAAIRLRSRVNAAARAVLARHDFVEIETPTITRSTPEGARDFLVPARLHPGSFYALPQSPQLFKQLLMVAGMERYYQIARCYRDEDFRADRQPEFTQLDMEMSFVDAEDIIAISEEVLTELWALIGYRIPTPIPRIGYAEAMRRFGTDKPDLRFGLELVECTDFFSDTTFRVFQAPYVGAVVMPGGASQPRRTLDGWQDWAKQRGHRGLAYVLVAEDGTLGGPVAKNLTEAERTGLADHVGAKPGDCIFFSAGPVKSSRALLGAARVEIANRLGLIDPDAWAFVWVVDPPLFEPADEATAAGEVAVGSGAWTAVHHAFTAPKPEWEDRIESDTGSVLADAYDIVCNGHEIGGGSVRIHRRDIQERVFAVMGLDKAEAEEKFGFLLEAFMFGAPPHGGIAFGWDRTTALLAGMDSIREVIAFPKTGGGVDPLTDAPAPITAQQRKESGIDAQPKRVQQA
Briefly: Assay for Asp RNA synthetase-1 from Mycobacterium tuberculosis. The format is functional. Set-up: scale not given: direction of the effect not stated beside the values. The following applies: 30 µM.

Assay [2] has as its target Shiga toxin 2 (Escherichia coli O157:H7) (UniProt P09385+P09386). Briefly: E. coli 0.157:H7 Shiga Toxin SOP - stx2 screening assay. Set-up: scale not given: direction of the effect not stated beside the values. In kind it is functional. The following applies: 30 µM.

Molecules are shown by their SMILES.

As for `c1ccc(OC2CCCC2)c(CNC2CCc3ncnn3C2)c1` (centres undefined), the Percent Effect was -1.83% in assay [1] and 9.47% in assay [2].
Consider `Cc1cc(N2CCN(Cc3nccn3C)CC2)cc(C)n1`, for which the Percent Effect was 2.09% in assay [1] and -75.9% in assay [2].
As to `COCCCNC(=O)CN(C)C(=O)c1cc(C)ccc1N(C)C(C)C`, the results for the Percent Effect in assay [1] and in assay [2] were 1.84% and 4.69%, respectively.
Taken in the same sequence, the figures for `Cc1nc(C)n(CC2CCCCN2Cc2nnc(C3CC3)o2)n1` (centres undefined) were 1.18% and -4.29%.
In the case of `CCOCCOc1ccccc1C(=O)N1CCCC(c2ncc[nH]2)C1` (centres undefined), the Percent Effect in assay [1] is 7.07%; in assay [2] it was -32.6%.
Taken in the same sequence, the figures for `O=C1NCCCCC1Sc1nnc(-c2cccnc2)n1C1CC1` (centres undefined) were -3.62% and 7.22%.
Taken in the same sequence, the figures for `Cn1nc2c(cc1=O)CN(CC(=O)Nc1ccc(Cl)cn1)CC2` were 48.3% and -4.57%.
Take `COc1ccc(CN2CCCC(Nc3cccc(F)c3)C2)cc1O` (centres undefined): the Percent Effect was found to be 5.06% in assay [1] and 5.84% in assay [2].
Taken in the same sequence, the figures for `Cc1noc(NC(=O)c2ccc(Br)cc2)n1` were -2.92% and 54.5%.
With `CCC(C)N(C)CCNC(=O)NCc1cccc(-n2cncn2)c1` (centres undefined), the figures for the Percent Effect in assay [1] and in assay [2] were -1.54% and -5.27%, respectively.
The matching figures for `CCN(Cc1cccc2c1OCO2)C(=O)C(C)c1cccnc1` (centres undefined): 1.18% and -4.53%.
Taken in the same sequence, the figures for `O=C(NCCOc1cccc(Cl)c1)C1CC(=O)N(CC2CC2)C1` (centres undefined) were 0% and -10.5%.
Taken in the same sequence, the figures for `CCN(CC)CCNC(=O)c1nn(CC)cc1Cl` were -6.16% and -57%.
As to `CCc1c(C(=O)NC2CCS(=O)(=O)C2)cnn1-c1ccc(F)cc1` (centres undefined), the values for the Percent Effect in assay [1] and in assay [2] were -1.69% and 9.21%, respectively.
For `CCNC(=O)N1CCN(C(=O)c2cc(Cl)cc3cccnc23)CC1`, the results for the Percent Effect in assay [1] and in assay [2] were -3.21% and -11.9%, respectively.
For the compound `COCc1nc(C(=O)NS(=O)(=O)c2ccc(C)cc2C)cs1`, the Percent Effect in assay [1] was 0.811%; in assay [2], -0.5%.
With `CC(C)(C)c1nnc(CN2CCCC(c3cc(C(N)=O)[nH]n3)C2)o1` (centres undefined), the results for the Percent Effect in assay [1] and in assay [2] were -0.781% and 19.9%, respectively.
